The values below come from publication PMC11006913.

Substitutions are numbered along the chain they refer to.

What all share (assay): PBM; 200 nM protein, PBS
What all share (details): dsDNA, one strand shown

For test [1], the target named is T1, SIX6 (Homo sapiens, UniProt O95475 114-200, T165G).
T1 sequence: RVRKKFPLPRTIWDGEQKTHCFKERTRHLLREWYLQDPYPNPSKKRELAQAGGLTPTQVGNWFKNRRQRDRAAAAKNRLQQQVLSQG

The target of test [2] is T2, SIX6 (Homo sapiens, UniProt O95475 114-200, T165A).
T2 sequence: T1 sequence with G52A

In a further test the target is HESX1 (Homo sapiens, UniProt Q9UBX0 95-180).
Sequence of HESX1 (Q9UBX0 95-180): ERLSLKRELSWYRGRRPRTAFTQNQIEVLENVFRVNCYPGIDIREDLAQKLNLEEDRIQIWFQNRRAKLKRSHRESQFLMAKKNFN
The target in test [3] is HOXA2 (Homo sapiens, UniProt O43364 129-215, R185T).
Sequence of HOXA2 (Homo sapiens, UniProt O43364 129-215, R185T) (O43364 129-215 R185T): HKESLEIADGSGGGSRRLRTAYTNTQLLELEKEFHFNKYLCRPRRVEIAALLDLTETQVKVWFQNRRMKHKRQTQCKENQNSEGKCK
Test [4] addresses MSX2 (Homo sapiens, UniProt P35548 130-214, R199I).
In test [5] the target is T3, NKX2-6 (Homo sapiens, UniProt A6NCS4 118-204).
T3 sequence: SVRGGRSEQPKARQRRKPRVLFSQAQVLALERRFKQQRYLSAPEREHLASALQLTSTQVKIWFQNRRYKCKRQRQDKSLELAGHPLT

Test [6] has as its target HOXA2 (Homo sapiens, UniProt O43364 129-215, R185K).
In test [7] the target is MSX2 (Homo sapiens, UniProt P35548 130-214).
Sequence of MSX2 (Homo sapiens, UniProt P35548 130-214) (P35548 130-214): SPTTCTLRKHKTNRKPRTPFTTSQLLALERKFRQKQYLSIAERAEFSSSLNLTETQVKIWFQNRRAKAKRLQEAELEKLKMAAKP
The target of test [8] is T4, NKX2-6 (Homo sapiens, UniProt A6NCS4 118-204, F151L).
T4 sequence: T3 sequence with F34L

In test [9] the target is MSX2 (Homo sapiens, UniProt P35548 130-214, F161Y).
Sequence of MSX2 (Homo sapiens, UniProt P35548 130-214, F161Y) (P35548 130-214 F161Y): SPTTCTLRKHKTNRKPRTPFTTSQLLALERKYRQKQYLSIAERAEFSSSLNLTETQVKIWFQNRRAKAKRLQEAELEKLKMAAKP
For test [10], the target named is HOXA2 (Homo sapiens, UniProt O43364 129-215, Y150S).
Sequence of HOXA2 (Homo sapiens, UniProt O43364 129-215, Y150S) (O43364 129-215 Y150S): as the sequence (O43364 129-215 R185T) above, with Y22S, T57R counted along it
Test [11] has as its target HOXA2 (Homo sapiens, UniProt O43364 129-215).
Test [12] deals with ALX1 (Homo sapiens, UniProt Q15699 118-204, L144V).
Sequence of ALX1 (Homo sapiens, UniProt Q15699 118-204, L144V) (Q15699 118-204 L144V): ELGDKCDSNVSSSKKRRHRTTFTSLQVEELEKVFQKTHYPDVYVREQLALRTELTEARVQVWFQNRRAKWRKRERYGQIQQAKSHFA
The target of test [13] is ALX1 (Homo sapiens, UniProt Q15699 118-204, L144R).
Sequence of ALX1 (Homo sapiens, UniProt Q15699 118-204, L144R) (Q15699 118-204 L144R): as the sequence (Q15699 118-204 L144V) above, with V27R counted along it
Test [14] deals with NKX3-2 (Homo sapiens, UniProt P78367 192-278, P234S).
Sequence of NKX3-2 (Homo sapiens, UniProt P78367 192-278, P234S) (P78367 192-278 P234S): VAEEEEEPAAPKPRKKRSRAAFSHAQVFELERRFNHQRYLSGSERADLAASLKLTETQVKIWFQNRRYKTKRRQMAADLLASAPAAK
Test [15] has as its target ALX1 (Homo sapiens, UniProt Q15699 118-204).
The target of test [16] is NKX3-2 (Homo sapiens, UniProt P78367 192-278).
Sequence of NKX3-2 (Homo sapiens, UniProt P78367 192-278) (P78367 192-278): as the sequence (P78367 192-278 P234S) above, with S43P counted along it
The target of test [17] is VAX1 (Homo sapiens, UniProt Q5SQQ9 86-172).
Sequence of VAX1 (Homo sapiens, UniProt Q5SQQ9 86-172) (Q5SQQ9 86-172): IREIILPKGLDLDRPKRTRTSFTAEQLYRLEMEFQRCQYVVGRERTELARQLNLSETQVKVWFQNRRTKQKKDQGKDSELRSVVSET
Test [18] has as its target VAX1 (Homo sapiens, UniProt Q5SQQ9 86-172, T142I).
Test [19] has as its target VAX1 (Homo sapiens, UniProt Q5SQQ9 86-172, K157R).
The target in another test is HOXA4 (Homo sapiens, UniProt Q00056 201-287, W262F).
Sequence of HOXA4 (Q00056 201-287 W262F): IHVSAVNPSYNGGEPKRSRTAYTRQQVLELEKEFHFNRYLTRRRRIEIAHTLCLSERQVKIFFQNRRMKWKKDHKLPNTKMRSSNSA

Sequence of HOXA2 (Homo sapiens, UniProt O43364 129-215) (O43364 129-215): as the sequence (O43364 129-215 R185T) above, with T57R counted along it
Sequence of VAX1 (Homo sapiens, UniProt Q5SQQ9 86-172, T142I) (Q5SQQ9 86-172 T142I): as the sequence (Q5SQQ9 86-172) above, with T57I counted along it
Sequence of HOXA2 (Homo sapiens, UniProt O43364 129-215, R185K) (O43364 129-215 R185K): as the sequence (O43364 129-215 R185T) above, with T57K counted along it
Sequence of VAX1 (Homo sapiens, UniProt Q5SQQ9 86-172, K157R) (Q5SQQ9 86-172 K157R): as the sequence (Q5SQQ9 86-172) above, with K72R counted along it
Sequence of MSX2 (Homo sapiens, UniProt P35548 130-214, R199I) (P35548 130-214 R199I): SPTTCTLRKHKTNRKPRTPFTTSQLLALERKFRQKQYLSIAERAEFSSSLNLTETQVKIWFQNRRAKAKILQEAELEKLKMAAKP
Sequence of ALX1 (Homo sapiens, UniProt Q15699 118-204) (Q15699 118-204): as the sequence (Q15699 118-204 L144V) above, with V27L counted along it

For the sequence GGTGTAAC, the binding signal with SIX6 [1] is 10.4 upbm affinity estimate (log intensity, higher = more binding, comparable within an allelic series); with SIX6 [2] it was 10.4 upbm affinity estimate (log intensity, higher = more binding, comparable within an allelic series).
For TAACTTGA, in the test with HESX1, the binding signal is 7.21 upbm affinity estimate (log intensity, higher = more binding, comparable within an allelic series).
Regarding ACGATCAA, the binding signal with HESX1 is 7.32 upbm affinity estimate (log intensity, higher = more binding, comparable within an allelic series).
CGCCACGC: the binding signal is 7.14 upbm affinity estimate (log intensity, higher = more binding, comparable within an allelic series) with HOXA2 [3]; 9.28 upbm affinity estimate (log intensity, higher = more binding, comparable within an allelic series) with MSX2 [4]; 9.43 upbm affinity estimate (log intensity, higher = more binding, comparable within an allelic series) with NKX2-6 [5]; 10.1 upbm affinity estimate (log intensity, higher = more binding, comparable within an allelic series) in the test with HOXA2 [6]; 9.35 upbm affinity estimate (log intensity, higher = more binding, comparable within an allelic series) with MSX2 [7]; 9.12 upbm affinity estimate (log intensity, higher = more binding, comparable within an allelic series) with NKX2-6 [8]. The binding signal was 9.31 upbm affinity estimate (log intensity, higher = more binding, comparable within an allelic series) with MSX2 [9]; 10.3 upbm affinity estimate (log intensity, higher = more binding, comparable within an allelic series) with HOXA2 [10]; 7.2 upbm affinity estimate (log intensity, higher = more binding, comparable within an allelic series) with HOXA2 [11].
On to CCGCCGCA, for which the binding signal with HOXA2 [3] was 7.15 upbm affinity estimate (log intensity, higher = more binding, comparable within an allelic series); with MSX2 [4] it was 9.56 upbm affinity estimate (log intensity, higher = more binding, comparable within an allelic series); with HOXA2 [6] it was 10.1 upbm affinity estimate (log intensity, higher = more binding, comparable within an allelic series); with MSX2 [7], 9.59 upbm affinity estimate (log intensity, higher = more binding, comparable within an allelic series); with MSX2 [9], 9.59 upbm affinity estimate (log intensity, higher = more binding, comparable within an allelic series); with HOXA2 [10] it was 10.4 upbm affinity estimate (log intensity, higher = more binding, comparable within an allelic series). The binding signal with HOXA2 [11] is 7.05 upbm affinity estimate (log intensity, higher = more binding, comparable within an allelic series).
For the sequence ACGACACC, the binding signal with SIX6 [1] is 10.6 upbm affinity estimate (log intensity, higher = more binding, comparable within an allelic series); in the test with SIX6 [2], 10.6 upbm affinity estimate (log intensity, higher = more binding, comparable within an allelic series).
For the sequence AAGTAGAG, the binding signal with HESX1 is 7.4 upbm affinity estimate (log intensity, higher = more binding, comparable within an allelic series).
On to GACCGCCC, for which the binding signal with HOXA2 [3] is 7.33 upbm affinity estimate (log intensity, higher = more binding, comparable within an allelic series); with ALX1 [12], 6.66 upbm affinity estimate (log intensity, higher = more binding, comparable within an allelic series); in the test with HOXA2 [6] it was 10.1 upbm affinity estimate (log intensity, higher = more binding, comparable within an allelic series); with ALX1 [13], 6.49 upbm affinity estimate (log intensity, higher = more binding, comparable within an allelic series); in the test with HOXA2 [10] it was 10.4 upbm affinity estimate (log intensity, higher = more binding, comparable within an allelic series); in the test with NKX3-2 [14], 10.5 upbm affinity estimate (log intensity, higher = more binding, comparable within an allelic series). Moreover, the binding signal in the test with ALX1 [15] was 6.57 upbm affinity estimate (log intensity, higher = more binding, comparable within an allelic series); in the test with HOXA2 [11], 7.29 upbm affinity estimate (log intensity, higher = more binding, comparable within an allelic series); with NKX3-2 [16], 10.5 upbm affinity estimate (log intensity, higher = more binding, comparable within an allelic series).
As for AAGTGTCA, the binding signal with SIX6 [1] is 10.5 upbm affinity estimate (log intensity, higher = more binding, comparable within an allelic series); with SIX6 [2] it was 10.5 upbm affinity estimate (log intensity, higher = more binding, comparable within an allelic series); in the test with MSX2 [7] it was 10.6 upbm affinity estimate (log intensity, higher = more binding, comparable within an allelic series); with MSX2 [9], 10.5 upbm affinity estimate (log intensity, higher = more binding, comparable within an allelic series).
Turning to GCTCATTA, the binding signal with HOXA2 [3] is 12.7 upbm affinity estimate (log intensity, higher = more binding, comparable within an allelic series); with HOXA2 [6], 13.2 upbm affinity estimate (log intensity, higher = more binding, comparable within an allelic series); in the test with VAX1 [17], 13.1 upbm affinity estimate (log intensity, higher = more binding, comparable within an allelic series); with VAX1 [18] it was 12.8 upbm affinity estimate (log intensity, higher = more binding, comparable within an allelic series); with HOXA2 [10] it was 10.5 upbm affinity estimate (log intensity, higher = more binding, comparable within an allelic series); with HOXA2 [11], 12.5 upbm affinity estimate (log intensity, higher = more binding, comparable within an allelic series). Further, the binding signal with VAX1 [19] is 12.7 upbm affinity estimate (log intensity, higher = more binding, comparable within an allelic series).
For the sequence CGTCATTA, the binding signal was 12.3 upbm affinity estimate (log intensity, higher = more binding, comparable within an allelic series) in the test with HOXA2 [3]; 13.2 upbm affinity estimate (log intensity, higher = more binding, comparable within an allelic series) with HOXA2 [6]; 10.8 upbm affinity estimate (log intensity, higher = more binding, comparable within an allelic series) in the test with HOXA2 [10]; 11.4 upbm affinity estimate (log intensity, higher = more binding, comparable within an allelic series) with HOXA4; 12.3 upbm affinity estimate (log intensity, higher = more binding, comparable within an allelic series) with HOXA2 [11].
Take CCTGCCAC: the binding signal was 7.29 upbm affinity estimate (log intensity, higher = more binding, comparable within an allelic series) in the test with HOXA2 [3]; 10.3 upbm affinity estimate (log intensity, higher = more binding, comparable within an allelic series) in the test with HOXA2 [6]; 10.6 upbm affinity estimate (log intensity, higher = more binding, comparable within an allelic series) with HOXA2 [10]; 7.12 upbm affinity estimate (log intensity, higher = more binding, comparable within an allelic series) with HOXA2 [11].
As for CTGGGGCC, the binding signal with HOXA2 [3] was 7.14 upbm affinity estimate (log intensity, higher = more binding, comparable within an allelic series); with HOXA2 [6], 10.1 upbm affinity estimate (log intensity, higher = more binding, comparable within an allelic series); in the test with HOXA2 [10], 10.3 upbm affinity estimate (log intensity, higher = more binding, comparable within an allelic series); with HOXA2 [11], 7.16 upbm affinity estimate (log intensity, higher = more binding, comparable within an allelic series).
Turning to GCAACCCC, the binding signal with HOXA2 [3] was 7.26 upbm affinity estimate (log intensity, higher = more binding, comparable within an allelic series); in the test with HOXA2 [6] it was 10.1 upbm affinity estimate (log intensity, higher = more binding, comparable within an allelic series); in the test with HOXA2 [10], 10.4 upbm affinity estimate (log intensity, higher = more binding, comparable within an allelic series); in the test with HOXA2 [11], 7.17 upbm affinity estimate (log intensity, higher = more binding, comparable within an allelic series).
On to CCACCCCC, for which the binding signal was 7.29 upbm affinity estimate (log intensity, higher = more binding, comparable within an allelic series) with HOXA2 [3]; 10.2 upbm affinity estimate (log intensity, higher = more binding, comparable within an allelic series) with HOXA2 [6]; 10.4 upbm affinity estimate (log intensity, higher = more binding, comparable within an allelic series) in the test with HOXA2 [10]; 6.98 upbm affinity estimate (log intensity, higher = more binding, comparable within an allelic series) with HOXA2 [11].
On to GGGAGCCC, for which the binding signal is 7.4 upbm affinity estimate (log intensity, higher = more binding, comparable within an allelic series) with HOXA2 [3]; 10.3 upbm affinity estimate (log intensity, higher = more binding, comparable within an allelic series) with HOXA2 [6]; 7.23 upbm affinity estimate (log intensity, higher = more binding, comparable within an allelic series) with VAX1 [17]; 7.09 upbm affinity estimate (log intensity, higher = more binding, comparable within an allelic series) with VAX1 [18]; 10.5 upbm affinity estimate (log intensity, higher = more binding, comparable within an allelic series) with HOXA2 [10]; 7.35 upbm affinity estimate (log intensity, higher = more binding, comparable within an allelic series) with HOXA2 [11]. The binding signal with VAX1 [19] was 7.13 upbm affinity estimate (log intensity, higher = more binding, comparable within an allelic series).
Regarding CGAGAGGC, the binding signal in the test with HOXA2 [3] was 7.16 upbm affinity estimate (log intensity, higher = more binding, comparable within an allelic series); in the test with HOXA2 [6], 10.3 upbm affinity estimate (log intensity, higher = more binding, comparable within an allelic series); with HOXA2 [10] it was 10.4 upbm affinity estimate (log intensity, higher = more binding, comparable within an allelic series); with HOXA2 [11], 7.01 upbm affinity estimate (log intensity, higher = more binding, comparable within an allelic series).
For AACCTAAT, the binding signal in the test with HOXA2 [3] is 10.5 upbm affinity estimate (log intensity, higher = more binding, comparable within an allelic series); with HOXA2 [6], 12.1 upbm affinity estimate (log intensity, higher = more binding, comparable within an allelic series); in the test with HOXA2 [10] it was 10.6 upbm affinity estimate (log intensity, higher = more binding, comparable within an allelic series); with HOXA2 [11], 10.3 upbm affinity estimate (log intensity, higher = more binding, comparable within an allelic series).
In the case of TCATTAGA, the binding signal in the test with HOXA2 [3] is 12.1 upbm affinity estimate (log intensity, higher = more binding, comparable within an allelic series); in the test with HOXA2 [6] it was 13 upbm affinity estimate (log intensity, higher = more binding, comparable within an allelic series); in the test with VAX1 [17], 12.8 upbm affinity estimate (log intensity, higher = more binding, comparable within an allelic series); with VAX1 [18], 12.5 upbm affinity estimate (log intensity, higher = more binding, comparable within an allelic series); with HOXA2 [10], 10.6 upbm affinity estimate (log intensity, higher = more binding, comparable within an allelic series); with HOXA2 [11], 12.1 upbm affinity estimate (log intensity, higher = more binding, comparable within an allelic series). In addition, the binding signal with VAX1 [19] was 12.5 upbm affinity estimate (log intensity, higher = more binding, comparable within an allelic series).
As to AACCGGGC, the binding signal with HOXA2 [3] is 7.08 upbm affinity estimate (log intensity, higher = more binding, comparable within an allelic series); with HOXA2 [6] it was 10.3 upbm affinity estimate (log intensity, higher = more binding, comparable within an allelic series); with HOXA2 [10], 10.3 upbm affinity estimate (log intensity, higher = more binding, comparable within an allelic series); in the test with NKX3-2 [14], 10.4 upbm affinity estimate (log intensity, higher = more binding, comparable within an allelic series); with HOXA2 [11], 7.35 upbm affinity estimate (log intensity, higher = more binding, comparable within an allelic series); with NKX3-2 [16] it was 10.4 upbm affinity estimate (log intensity, higher = more binding, comparable within an allelic series).
Turning to AATCAGCT, the binding signal was 10.1 upbm affinity estimate (log intensity, higher = more binding, comparable within an allelic series) with HOXA2 [3]; 11.9 upbm affinity estimate (log intensity, higher = more binding, comparable within an allelic series) with HOXA2 [6]; 10.7 upbm affinity estimate (log intensity, higher = more binding, comparable within an allelic series) in the test with HOXA2 [10]; 9.77 upbm affinity estimate (log intensity, higher = more binding, comparable within an allelic series) with HOXA2 [11].
Consider AGTTAACG, for which the binding signal is 9.97 upbm affinity estimate (log intensity, higher = more binding, comparable within an allelic series) in the test with HOXA2 [3]; 12.2 upbm affinity estimate (log intensity, higher = more binding, comparable within an allelic series) with HOXA2 [6]; 10.7 upbm affinity estimate (log intensity, higher = more binding, comparable within an allelic series) with HOXA2 [10]; 9.96 upbm affinity estimate (log intensity, higher = more binding, comparable within an allelic series) in the test with HOXA2 [11].
